Experimental data published in ChEMBL document CHEMBL3988442, “University of Dundee, Small-Polar-MMV Screening Library” (2021).
Hit rate of the full screen: of about 48,000 compounds, about 13,000 (27%) showed an effect of 50% or more. This is one part of the list.

Test system: Wolbachia pipientis
Assay: Anti-Wolbachia Cell-Based Screen
Type: functional
Parameters: scale not given: in the data most compounds retested in dose-response had high values
Conditions: 5 µM

SMILES | Percent Effect [%]
N#Cc1ccc(CN2CCCC(Cn3cncn3)C2)c(F)c1 (configuration not stated) | 10.83
O=C(CN1CCS(=O)(=O)CC1)NC1CCOc2ccccc21 (configuration not stated) | 5.265
CCN1CCN(C)C2(CCN(C(=O)CC(F)(F)F)CC2)C1=O | 118.4
CNC(=O)[C@@H]1C[C@@H](NC(=O)c2ccc(OC)o2)CN1Cc1sccc1C | 3.708
O=C(CNc1ccccc1S(=O)(=O)C(F)F)NCc1ccco1 | 0.5887
O=C1CC2(CCN(Cc3ncc[nH]3)CC2)CN1Cc1ccc(Cl)cc1 | 9.235
CCS(=O)(=O)N1Cc2cncn2CC(C(=O)NCC2CC2)C1 (configuration not stated) | 119.2
Cc1nc(NCCSc2ccccn2)c2c(C)noc2n1 | 2.263
CCn1cc(CN(C)c2nc(C)c3ccc(S(C)(=O)=O)cc3n2)cn1 | -19.68
Cc1csc(CNC(=O)NCC2(c3ccc4c(c3)OCO4)CC2)n1 | 126.6
CCCc1noc(CN(C)Cc2ccc3c(c2)OCO3)n1 | -4.394
O=C(CNC(=O)c1cc(Cl)ccn1)Nc1nccs1 | -9.837
CN(C)C(=O)COCc1nn(C)c2c1CCN(Cc1ccco1)C2.O=C(O)C(F)(F)F | -2.792
Cc1ncsc1C(=O)N(C)Cc1cccc(Cl)c1 | -11.93
Cc1nc(C)n(CC2CN(c3nnc(C)c(C)c3C#N)CCO2)n1 (configuration not stated) | -9.439
CCN1CC(C(=O)NCc2nn(CC)c3ccccc23)CCC1=O (configuration not stated) | 10.79
CCCC(C#N)NC(=O)Cc1csc(CC)n1 (configuration not stated) | -2.381
CN(C)C[C@@H]1CN(C(=O)Cc2ccccc2)C[C@@H]1CO | -32.78
O=C(NCCN1CCc2ccccc21)c1cc(-c2ccc(O)cc2)n[nH]1 | -2.452
Cn1cc(CNC2CCc3c(ccc(=O)n3Cc3cccnc3)C2)cn1.O=C(O)C(F)(F)F.O=C(O)C(F)(F)F (configuration not stated) | 105.5
CCCNC(=O)CN1CCCC1c1nc(Cc2ccc(F)cc2)no1 (configuration not stated) | -9.393
CC(C)c1nc(CN2CCCC2Cn2cccn2)no1 (configuration not stated) | 118.9

SMILES | Percent Effect [%]
CC(=O)NCc1nnn2c1CN(c1ncc(C)cn1)CCC2 | 101.7
Cc1cccc(OCCNC(=O)CN2CCCC2Cn2cccn2)c1 (configuration not stated) | -3.043
Cc1nnsc1CN1C[C@H]2CC[C@@H]1CN(Cc1ccccc1)C2 | 2.749
CNC(=O)[C@@H](CC(C)C)N1CCC[C@H]1C(=O)N(C)Cc1cccnc1.Cl.Cl | 6.21
COCCN(Cc1cccs1)C(=O)c1ccc(=O)n(C)c1 | -19.51
COc1ccccc1OC1CN(C(=O)C2CNCC(=O)N2)C1 (configuration not stated) | 3.442
CCn1cc(CN2CCN(C)C3(CCC(=O)N(CC4CC4)CC3)C2)cn1 (configuration not stated) | 0.5097
O=C(O)C(F)(F)F.O=C(c1ccsc1)N1CCO[C@@H]2CN(Cc3nccs3)C[C@@H]2C1 | 102
CN1CCC2(Cc3ccccc3CN(C(=O)CCN)C2)C1 (configuration not stated) | 104.1
COC(=O)CC(c1cnn(C)c1)c1oc(C)cc(=O)c1O (configuration not stated) | 15.74
CC(C)N1CCC(c2ccnc3c(C(=O)N4CCOCC4)ncn23)CC1 | -16.45
CN(C)C(=O)[C@@H]1CCO[C@@H]2CCN(Cc3ccc4c(c3)OCO4)C[C@@H]21.O=C(O)C(F)(F)F | -16.18
NC(=O)c1cc2c(nc1CCOCc1ccccc1)CCC2 | 91.73
CNC(=O)N1CCC2(CC1)C(=O)N(C)c1c(F)cccc12 | 16.38
Cc1cc(S(=O)(=O)NCC(C)(O)CN(C)C)c(F)cc1F (configuration not stated) | 86.13
COc1ncccc1CNC(=O)C1=NN(c2ccccc2)C(=O)CN1 | 17.13
CCNC(=O)[C@@H]1C[C@H](N)CN1C(=O)CCc1ccccc1Cl | -6.305
CCc1nc2c(NCC3COc4c(cccc4OC)C3)ncnc2o1 (configuration not stated) | -3.271
Cc1cccc(C(=O)NC2CCN(c3cnn(C)c3)C2=O)n1 (configuration not stated) | -1.568
CCc1nc(CC(=O)N2CCOCC2c2ncon2)cs1 (configuration not stated) | -4.331
CC(C)OCCOCc1cccc(NC(=O)NCCn2ccnc2)c1 | 1.646
CN(Cc1ccsc1)C(=O)COC(=O)c1cc(Cl)c[nH]1 | 107.8

SMILES | Percent Effect [%]
O=C(O)C(F)(F)F.O=C(c1ccco1)N1CCO[C@@H]2CN(Cc3nccs3)CC[C@@H]2C1 | 104
Cc1nc(CC(=O)N2CCN(c3ccc(N(C)C)cc3)CC2)cs1 | -7.561
COc1cccc(CN(Cc2ccco2)Cc2[nH]cnc2C)c1.O=C(O)CC(O)(CC(=O)O)C(=O)O | 156.3
Cc1occc1C(=O)Nc1cccc(C(=O)OCC2CCCN2)c1.Cl (configuration not stated) | -3.308
CN1C(=O)CCC12CCCN(C(=O)c1ccoc1)C2 (configuration not stated) | 1.769
O=C(Nc1cc(Cl)ccc1Cl)NC1CCN(C2CCOC2)CC1 (configuration not stated) | -16.63
Cn1cnc2c1C(COCc1cccnc1)N(Cc1nccs1)CC2.O=C(O)C(F)(F)F.O=C(O)C(F)(F)F.O=C(O)C(F)(F)F (configuration not stated) | 0.7375
CC(=O)NS(=O)(=O)c1ccc2c(c1)N(C)CCC2 | -0.0475
O=C(CC1CC1)N1CCC2(CC1)CN(c1ncc(F)cn1)CCO2 | -18.12
CO[C@H]1COC[C@@H]1NC(=O)C1(Oc2ccc(Cl)cc2)CCNCC1 | 6.112
COc1ccccc1-n1nc(C(C)C)nc1Cc1nnc(N)s1 | 123.2
CN1[C@H](Cn2cccn2)C[C@@H]2CN(Cc3cccs3)CC[C@@H]21.O=C(O)C(F)(F)F.O=C(O)C(F)(F)F.O=C(O)C(F)(F)F | 118
O=C1NCC2(CCCN(Cc3ccccc3OCCO)C2)O1 (configuration not stated) | -12.98
CCc1nccn1C1CCCN(C(=O)CCc2nccs2)C1 (configuration not stated) | 3.707
c1cc(-c2n[nH]cc2-c2ccnc(N3CCCC3)n2)ccn1 | 100.8
CCc1cnc(C)nc1NC(CC)c1cnn(C)c1 (configuration not stated) | -1.737
COc1c(NS(=O)(=O)c2ccc(C)c(C)c2)c(C)nn1C | -13.12
CCn1ccnc1CN(C)c1nc(-c2ccc(Cl)cc2)nc2c1CNC2 | -33.82
O=C(c1nccc2ccccc12)N1CCCCC1Cn1cccn1 (configuration not stated) | 116.9
Cc1ccc(-c2c(C(=O)NC3CCN(C)CC3)csc2C)cc1 | 4.532
COc1ccc(-c2n[nH]cc2CN(C)CCc2scnc2C)c(F)c1 | -15.83
Cc1nc(-c2cccc(N3CCC(NC4CCOCC4)CC3)c2)cs1 | -8.689

SMILES | Percent Effect [%]
CN(C)CCN1CC(C(=O)N2CCC(c3nccn3C)CC2)CC1=O (configuration not stated) | 2.201
CO[C@@H]1CO[C@@]2(CCN(C(=O)COc3ccccc3C)C2)C1 | -3.612
O=C(CSCC1CC1)N1CCCC(c2nccn2Cc2ccccn2)C1 (configuration not stated) | -4.276
O=C(NS(=O)(=O)Cc1ccc(F)cc1)C1CCc2ccccc21 (configuration not stated) | 9.1
COC(=O)c1ccoc1CN(C)Cc1ccccc1 | 118.1
CN(Cc1ccco1)Cc1cncc2c1CCN(c1ncccn1)C2.Cl.Cl | 2.734
Cn1cnnc1C1CCCN(C(=O)c2ccc3c(c2)OCCCO3)C1 (configuration not stated) | 0.4143
CC(C)CN1CCc2[nH]cnc2C12CCN(C(=O)c1cncn1C)CC2 | -0.9954
Cn1cc(CN2C[C@@H]3COC[C@]3(C(=O)NCc3ccccn3)C2)cn1.O=C(O)C(F)(F)F.O=C(O)C(F)(F)F | -3.108
O=S(=O)(C1CC1)N1CCO[C@H]2[C@H](OCC3CCCC3)CC[C@@H]21 | -8.752
Cc1cc(C(C)NC(=O)N2CCC(n3cncn3)CC2)c(C)s1 (configuration not stated) | 2.137
Cc1cc(CNC(=O)CC2CCN(C(C)C)CC2)n(C)n1 | -16.42
CCCn1cnnc1CNC1CSCCSC1 | 10.77
COc1cc(NC(=O)c2cscn2)ncn1 | -4.682
Cc1cc(C[S+]([O-])CC(=O)Nc2c(C)cccc2C)no1 (configuration not stated) | 4.503
CCN1CCCN(c2ccc(-n3ccc(C)n3)nn2)CC1 | -3.628
O=C1CC2(CCN(CC3CCOC3)CC2)CN1Cc1cc(F)cc(F)c1 (configuration not stated) | 4.353
Cc1cc(NCCc2nnc(N)s2)nc(-c2cccnc2)n1 | 111.6
Cc1cc(C)c(CNC(=O)N2CCC(N3CCNC3=O)CC2)c(=O)[nH]1 | -7.993
CNS(=O)(=O)c1csc(C(=O)N(C)Cc2ccccc2C)c1 | -9.289
Cc1cc(N2CCC(N(C)Cc3cc(=O)c(O)co3)CC2)nc(C)n1 | -0.2819
Cc1noc([C@]23COC[C@H]2CN(C(=O)Cc2ccsc2)C3)n1 | 110.7

SMILES | Percent Effect [%]
CN1CCC(c2nnc3n2CCN(S(=O)(=O)c2ccccc2Cl)C3)CC1 | 149.5
CC(=O)N1CCN(c2ccnc(C)n2)CC(COc2ccccc2)C1 (configuration not stated) | 112.4
COCCN1C[C@H]2CC[C@@H]1CN(CC(=O)Nc1ccn(C)n1)C2 | 0.2654
Fc1cccc(CNCC2Cn3nncc3CO2)c1 (configuration not stated) | -13.19
Cc1ccccc1CN1CCN(C(C)c2nc(C3CC3)no2)CC1 (configuration not stated) | 114.1
COCc1nnc(C(=O)N2CC(N3CCCCC3)C2)o1 | 110.5
O=C(NC1CC1)N1CCc2ccc(=O)n(CC3CC3)c2CC1 | 7.486
Cc1cc(CN2CCN(c3ccc4nncn4n3)CC2)no1 | 96.25
Cc1cnc(N2CCC(c3ccncc3)CC2)nc1-c1ccnn1C | -32.29
CCOc1ccc(NC(=O)Cc2cc(C)[nH]n2)cc1CO | -2.214
Cc1ncsc1CN1CC(C)(C2CC2)CC1=O (configuration not stated) | -4.839
CCC[C@@H]1CN(S(=O)(=O)c2ccc3[nH]c(=O)[nH]c3c2)C[C@H]1NC(C)=O | -12.43
Cc1cnccc1CN1CCN(C)C2(CCC(=O)N(CC3CC3)CC2)C1 (configuration not stated) | -0.1133
O=C(c1cccnc1)N1C[C@@H]2CC[C@H](C1)N(Cc1cccc(Cl)c1F)C2 | -33.46
CN(C)C(=O)CN1CCOCC2(CCN(c3ncc(F)cn3)CC2)C1.O=C(O)C(F)(F)F | 94.37
COc1nn(C)cc1C(=O)N1CCC(c2nnc(C3CC3)o2)CC1 | 8.567
CN(C)CC(=O)N1CCOC2(CCCN(c3ncccc3F)C2)C1.O=C(O)C(F)(F)F.O=C(O)C(F)(F)F (configuration not stated) | 6.33
Cc1ccc2cc(C(=O)N3CCC(O)(C(F)(F)F)CC3)ccc2n1 | 14.37
O=C(c1csc(C2CC2)n1)N1CCCCC1Cn1cccn1 (configuration not stated) | 99.33
